Assay in all cases: DAPPL (digital affinity profiling via proximity ligation, sequencing); 10 mM Tris-HCl pH 7.5, 50 mM NaCl, 1 mM DTT, 4% glycerol, room temperature, 30 min; GST-TFs on glutathione beads, 16-mer random dsDNA library, 0.1% formaldehyde crosslink after washing; high values mean tight binding
One assay deals with T1, FEV (Homo sapiens, UniProt Q99581 1-238).
T1 sequence: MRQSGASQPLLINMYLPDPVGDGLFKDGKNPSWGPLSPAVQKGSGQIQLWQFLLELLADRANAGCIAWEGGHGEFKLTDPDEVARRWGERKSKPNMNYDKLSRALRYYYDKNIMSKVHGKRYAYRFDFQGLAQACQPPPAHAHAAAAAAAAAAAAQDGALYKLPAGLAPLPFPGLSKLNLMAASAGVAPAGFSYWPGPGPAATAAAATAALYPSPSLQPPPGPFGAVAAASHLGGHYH
The following applies: protein: recombinant; tags: N-terminal GST; dsDNA, one strand shown. The method in brief: (§1)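 Yeast served to express human transcription factors as GST fusions, which were then captured on glutathione beads and labelled with DNA barcodes. Pooled with a tag-only sample, they were incubated with 200 nmole of a 16-mer random double-stranded DNA library for 30 min at room temperature in Tris/NaCl/DTT/glycerol buffer, washed, crosslinked with 0.1% formaldehyde, ligated by proximity, amplified by PCR and sequenced. Dividing each hexamer's read frequency for a factor by its frequency for the tag-only sample gives the binding signal.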

The target of the next assay is ETV5 (Homo sapiens, UniProt P41161 1-510). The following applies: protein: recombinant; tags: N-terminal GST; dsDNA, one strand shown. The procedure, abridged: as §1
The target of the next assay is HSF1 (Homo sapiens, UniProt Q00613 1-529). The following applies: protein: recombinant; tags: N-terminal GST; chain copies: 3; dsDNA, one strand shown. The method in brief:
as §1

The target of a further assay is T2, SPIC (Homo sapiens, UniProt Q8N5J4 1-248).
T2 sequence: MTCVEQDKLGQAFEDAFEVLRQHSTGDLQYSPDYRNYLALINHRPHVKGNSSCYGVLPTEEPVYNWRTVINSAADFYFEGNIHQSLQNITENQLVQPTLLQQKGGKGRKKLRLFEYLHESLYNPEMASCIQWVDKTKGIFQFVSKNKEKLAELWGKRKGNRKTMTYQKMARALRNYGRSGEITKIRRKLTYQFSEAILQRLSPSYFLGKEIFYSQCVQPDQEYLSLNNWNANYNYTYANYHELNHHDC
The following applies: protein: recombinant; tags: N-terminal GST; dsDNA, one strand shown. The procedure, abridged: as §1

A further assay deals with ELF4 (Homo sapiens, UniProt Q99607 1-663). Particulars: protein: recombinant; tags: N-terminal GST; dsDNA, one strand shown. The procedure, abridged:
as §1

The target in the next assay is T3, ELK4 (Homo sapiens, UniProt P28324-2 1-405).
T3 sequence: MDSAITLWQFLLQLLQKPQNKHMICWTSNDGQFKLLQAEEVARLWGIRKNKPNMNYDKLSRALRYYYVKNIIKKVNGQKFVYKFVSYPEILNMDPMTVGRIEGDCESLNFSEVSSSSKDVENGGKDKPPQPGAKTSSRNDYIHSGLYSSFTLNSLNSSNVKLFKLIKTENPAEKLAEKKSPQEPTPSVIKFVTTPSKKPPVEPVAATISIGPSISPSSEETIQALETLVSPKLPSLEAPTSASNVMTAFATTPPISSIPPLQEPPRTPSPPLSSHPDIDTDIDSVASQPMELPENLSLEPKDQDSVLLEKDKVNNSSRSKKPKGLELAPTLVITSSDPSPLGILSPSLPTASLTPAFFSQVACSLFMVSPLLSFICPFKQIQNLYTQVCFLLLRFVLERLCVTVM
Particulars: protein: recombinant; tags: N-terminal GST; dsDNA, one strand shown. The method in brief:
as §1

The target in a further assay is T4, ETV2 (Homo sapiens, UniProt O00321 1-342).
T4 sequence: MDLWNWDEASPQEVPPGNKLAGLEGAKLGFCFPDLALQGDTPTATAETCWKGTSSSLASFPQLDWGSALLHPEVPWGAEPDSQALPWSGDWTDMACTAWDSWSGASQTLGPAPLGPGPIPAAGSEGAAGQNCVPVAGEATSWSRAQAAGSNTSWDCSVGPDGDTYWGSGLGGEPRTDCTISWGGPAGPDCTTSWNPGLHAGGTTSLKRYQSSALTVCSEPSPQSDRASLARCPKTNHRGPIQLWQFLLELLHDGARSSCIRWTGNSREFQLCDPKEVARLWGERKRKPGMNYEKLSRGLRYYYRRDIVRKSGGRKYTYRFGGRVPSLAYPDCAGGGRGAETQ
Particulars: protein: recombinant; tags: N-terminal GST; dsDNA, one strand shown. The procedure, abridged: as §1

A further assay has as its target T5, ELF3 (Homo sapiens, UniProt P78545 1-371).
T5 sequence: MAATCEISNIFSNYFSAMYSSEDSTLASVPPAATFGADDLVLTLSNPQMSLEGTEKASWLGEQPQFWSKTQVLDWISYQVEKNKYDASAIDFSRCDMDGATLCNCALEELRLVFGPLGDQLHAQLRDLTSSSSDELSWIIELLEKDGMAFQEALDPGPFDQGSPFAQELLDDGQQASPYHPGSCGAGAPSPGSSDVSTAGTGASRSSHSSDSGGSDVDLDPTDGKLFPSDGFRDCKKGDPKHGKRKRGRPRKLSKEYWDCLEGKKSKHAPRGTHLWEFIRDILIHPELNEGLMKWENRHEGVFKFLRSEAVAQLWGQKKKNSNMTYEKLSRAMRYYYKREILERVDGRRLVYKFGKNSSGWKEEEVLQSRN
Particulars: protein: recombinant; tags: N-terminal GST; dsDNA, one strand shown. The method in brief: as §1

A further assay addresses CRX (Homo sapiens, UniProt O43186 1-299). Particulars: protein: recombinant; tags: N-terminal GST; dsDNA, one strand shown. The method in brief: as §1
A further assay deals with ETV1 (Homo sapiens, UniProt P50549 1-477). Particulars: protein: recombinant; tags: N-terminal GST; dsDNA, one strand shown. The method in brief: as §1
Another assay deals with T6, ERF (Homo sapiens, UniProt P50548 1-548).
T6 sequence: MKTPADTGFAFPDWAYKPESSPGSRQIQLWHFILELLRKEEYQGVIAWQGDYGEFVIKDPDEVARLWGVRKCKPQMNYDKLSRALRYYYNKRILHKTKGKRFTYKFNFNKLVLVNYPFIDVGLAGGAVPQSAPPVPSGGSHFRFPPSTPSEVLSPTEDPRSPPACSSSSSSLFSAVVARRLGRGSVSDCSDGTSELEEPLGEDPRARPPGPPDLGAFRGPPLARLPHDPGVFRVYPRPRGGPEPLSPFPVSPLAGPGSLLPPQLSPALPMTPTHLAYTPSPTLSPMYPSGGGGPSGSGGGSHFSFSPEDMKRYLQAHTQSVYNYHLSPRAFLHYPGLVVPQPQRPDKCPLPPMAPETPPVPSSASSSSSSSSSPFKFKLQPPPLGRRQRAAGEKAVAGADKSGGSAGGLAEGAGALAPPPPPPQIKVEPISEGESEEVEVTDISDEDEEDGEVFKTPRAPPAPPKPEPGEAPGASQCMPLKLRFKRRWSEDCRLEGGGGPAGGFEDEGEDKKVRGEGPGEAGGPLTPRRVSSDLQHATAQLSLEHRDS
Particulars: protein: recombinant; tags: N-terminal GST; dsDNA, one strand shown. The procedure, abridged: as §1

The next assay addresses T7, ETV3L (Homo sapiens, UniProt Q6ZN32 1-361).
T7 sequence: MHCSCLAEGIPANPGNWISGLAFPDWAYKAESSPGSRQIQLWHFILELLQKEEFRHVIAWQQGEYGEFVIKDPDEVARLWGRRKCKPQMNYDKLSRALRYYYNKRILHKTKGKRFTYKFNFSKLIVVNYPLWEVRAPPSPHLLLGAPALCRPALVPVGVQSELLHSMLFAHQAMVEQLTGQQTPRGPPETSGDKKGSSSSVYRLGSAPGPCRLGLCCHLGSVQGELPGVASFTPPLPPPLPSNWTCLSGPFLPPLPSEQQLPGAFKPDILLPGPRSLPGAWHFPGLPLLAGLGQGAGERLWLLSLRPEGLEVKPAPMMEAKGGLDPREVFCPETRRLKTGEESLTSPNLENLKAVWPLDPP
The following applies: protein: recombinant; tags: N-terminal GST; dsDNA, one strand shown. The method in brief: as §1

The target in a further assay is T8, ETS2 (Homo sapiens, UniProt P15036 1-469).
T8 sequence: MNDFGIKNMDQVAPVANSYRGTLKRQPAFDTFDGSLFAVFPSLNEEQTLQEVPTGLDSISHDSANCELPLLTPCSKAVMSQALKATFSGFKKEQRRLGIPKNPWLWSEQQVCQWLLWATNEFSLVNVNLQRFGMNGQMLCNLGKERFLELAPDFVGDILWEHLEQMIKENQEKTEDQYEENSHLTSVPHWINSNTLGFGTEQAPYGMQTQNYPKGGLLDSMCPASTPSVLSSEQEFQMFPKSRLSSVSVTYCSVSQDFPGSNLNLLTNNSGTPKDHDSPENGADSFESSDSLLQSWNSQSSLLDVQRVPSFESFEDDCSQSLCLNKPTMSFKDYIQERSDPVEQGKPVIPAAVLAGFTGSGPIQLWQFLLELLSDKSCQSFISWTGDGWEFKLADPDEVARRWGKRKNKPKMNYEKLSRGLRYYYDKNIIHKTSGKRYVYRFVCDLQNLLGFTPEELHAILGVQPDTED
Particulars: protein: recombinant; tags: N-terminal GST; dsDNA, one strand shown. The procedure, abridged: as §1

Another assay concerns the target T9, SPDEF (Homo sapiens, UniProt O95238 1-335).
T9 sequence: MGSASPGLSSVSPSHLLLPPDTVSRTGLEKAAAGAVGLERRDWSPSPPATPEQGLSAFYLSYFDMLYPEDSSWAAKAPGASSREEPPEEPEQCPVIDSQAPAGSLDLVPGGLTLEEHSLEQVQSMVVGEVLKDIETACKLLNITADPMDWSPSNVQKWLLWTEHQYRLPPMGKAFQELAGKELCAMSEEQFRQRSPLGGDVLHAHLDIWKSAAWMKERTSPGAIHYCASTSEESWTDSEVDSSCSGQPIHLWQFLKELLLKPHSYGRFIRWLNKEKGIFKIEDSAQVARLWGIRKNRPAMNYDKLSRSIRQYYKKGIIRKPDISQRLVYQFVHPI
The following applies: protein: recombinant; tags: N-terminal GST; dsDNA, one strand shown. The method in brief:
as §1

A further assay addresses T10, ETV7 (Homo sapiens, UniProt Q9Y603 1-341).
T10 sequence: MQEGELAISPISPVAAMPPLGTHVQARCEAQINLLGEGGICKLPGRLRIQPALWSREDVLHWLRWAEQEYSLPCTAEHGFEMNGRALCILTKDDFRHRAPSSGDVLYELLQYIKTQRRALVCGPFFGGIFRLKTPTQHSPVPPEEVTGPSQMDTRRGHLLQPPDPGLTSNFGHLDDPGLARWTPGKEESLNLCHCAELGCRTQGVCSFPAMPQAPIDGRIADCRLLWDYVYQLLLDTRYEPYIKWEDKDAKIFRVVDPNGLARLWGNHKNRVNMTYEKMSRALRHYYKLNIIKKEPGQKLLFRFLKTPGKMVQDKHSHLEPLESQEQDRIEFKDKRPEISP
Particulars: protein: recombinant; tags: N-terminal GST; dsDNA, one strand shown. The procedure, abridged: as §1

Another assay concerns the target T11, ELF5 (Homo sapiens, UniProt Q9UKW6-2 1-255).
T11 sequence: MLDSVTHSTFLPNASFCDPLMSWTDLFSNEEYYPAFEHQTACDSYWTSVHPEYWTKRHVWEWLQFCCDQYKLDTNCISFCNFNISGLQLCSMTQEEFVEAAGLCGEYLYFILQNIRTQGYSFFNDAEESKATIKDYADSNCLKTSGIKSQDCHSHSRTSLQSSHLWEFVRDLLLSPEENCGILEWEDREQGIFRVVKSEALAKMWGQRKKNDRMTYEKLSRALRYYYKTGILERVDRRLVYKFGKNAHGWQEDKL
Particulars: protein: recombinant; tags: N-terminal GST; dsDNA, one strand shown. The procedure, abridged: as §1

For another assay, the target named is T12, ETV3 (Homo sapiens, UniProt P41162-2 1-143).
T12 sequence: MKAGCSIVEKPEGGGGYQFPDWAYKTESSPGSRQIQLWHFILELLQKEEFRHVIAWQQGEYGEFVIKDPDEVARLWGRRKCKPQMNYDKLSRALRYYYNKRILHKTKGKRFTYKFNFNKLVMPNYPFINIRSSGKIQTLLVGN
The following applies: protein: recombinant; tags: N-terminal GST; dsDNA, one strand shown. The procedure, abridged: as §1

For the next assay, the target named is ETV6 (Homo sapiens, UniProt P41212 1-452). The following applies: protein: recombinant; tags: N-terminal GST; dsDNA, one strand shown. The procedure, abridged: as §1
ETV6, sequence (P41212 whole entry): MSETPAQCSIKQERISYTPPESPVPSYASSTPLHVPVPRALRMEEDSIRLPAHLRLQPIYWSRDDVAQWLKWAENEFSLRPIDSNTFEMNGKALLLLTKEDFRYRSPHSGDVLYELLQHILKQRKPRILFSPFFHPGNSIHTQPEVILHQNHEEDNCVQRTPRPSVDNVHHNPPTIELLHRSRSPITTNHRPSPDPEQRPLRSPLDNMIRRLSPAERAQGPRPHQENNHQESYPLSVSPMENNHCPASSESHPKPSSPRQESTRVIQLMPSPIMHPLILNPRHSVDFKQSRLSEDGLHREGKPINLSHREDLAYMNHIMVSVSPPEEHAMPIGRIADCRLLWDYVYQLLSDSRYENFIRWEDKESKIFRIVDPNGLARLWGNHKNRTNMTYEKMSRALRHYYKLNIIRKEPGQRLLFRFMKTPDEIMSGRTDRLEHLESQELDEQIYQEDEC

CRX, sequence (O43186 whole entry): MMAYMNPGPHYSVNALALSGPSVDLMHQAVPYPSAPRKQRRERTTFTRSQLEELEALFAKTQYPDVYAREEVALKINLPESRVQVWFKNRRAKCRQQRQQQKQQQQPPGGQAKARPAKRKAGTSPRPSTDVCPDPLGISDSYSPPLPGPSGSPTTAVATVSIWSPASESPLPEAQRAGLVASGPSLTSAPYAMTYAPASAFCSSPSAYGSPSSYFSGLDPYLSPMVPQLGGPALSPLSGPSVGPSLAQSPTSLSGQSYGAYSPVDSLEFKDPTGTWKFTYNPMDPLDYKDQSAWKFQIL
ETV1, sequence (P50549 whole entry): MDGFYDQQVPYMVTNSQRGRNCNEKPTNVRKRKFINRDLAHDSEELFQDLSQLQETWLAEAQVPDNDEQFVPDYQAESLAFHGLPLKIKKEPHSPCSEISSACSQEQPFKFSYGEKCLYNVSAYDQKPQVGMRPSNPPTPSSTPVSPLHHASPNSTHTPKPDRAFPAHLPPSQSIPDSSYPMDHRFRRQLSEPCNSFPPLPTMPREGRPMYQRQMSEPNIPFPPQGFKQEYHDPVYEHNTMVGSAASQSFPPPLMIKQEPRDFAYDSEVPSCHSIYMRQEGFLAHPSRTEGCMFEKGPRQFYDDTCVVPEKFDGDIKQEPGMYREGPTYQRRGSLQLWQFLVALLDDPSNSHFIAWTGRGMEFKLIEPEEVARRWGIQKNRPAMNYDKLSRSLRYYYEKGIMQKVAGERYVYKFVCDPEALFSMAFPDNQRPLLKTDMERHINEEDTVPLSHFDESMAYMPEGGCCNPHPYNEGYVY
ETV5, sequence (P41161 whole entry): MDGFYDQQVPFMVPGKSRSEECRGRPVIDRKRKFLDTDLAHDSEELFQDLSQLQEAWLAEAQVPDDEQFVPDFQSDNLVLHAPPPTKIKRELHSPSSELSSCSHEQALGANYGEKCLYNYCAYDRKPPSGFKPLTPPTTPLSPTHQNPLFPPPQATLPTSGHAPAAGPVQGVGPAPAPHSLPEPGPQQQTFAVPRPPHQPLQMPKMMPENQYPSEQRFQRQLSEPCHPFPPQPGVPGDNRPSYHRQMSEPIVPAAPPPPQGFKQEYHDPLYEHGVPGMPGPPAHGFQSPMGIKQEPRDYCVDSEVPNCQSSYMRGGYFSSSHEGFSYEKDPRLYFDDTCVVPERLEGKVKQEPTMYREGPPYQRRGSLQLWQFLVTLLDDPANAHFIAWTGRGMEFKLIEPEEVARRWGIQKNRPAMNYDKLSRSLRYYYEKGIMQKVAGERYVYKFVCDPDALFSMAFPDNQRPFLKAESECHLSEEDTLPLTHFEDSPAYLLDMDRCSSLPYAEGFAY
ELF4, sequence (Q99607 whole entry): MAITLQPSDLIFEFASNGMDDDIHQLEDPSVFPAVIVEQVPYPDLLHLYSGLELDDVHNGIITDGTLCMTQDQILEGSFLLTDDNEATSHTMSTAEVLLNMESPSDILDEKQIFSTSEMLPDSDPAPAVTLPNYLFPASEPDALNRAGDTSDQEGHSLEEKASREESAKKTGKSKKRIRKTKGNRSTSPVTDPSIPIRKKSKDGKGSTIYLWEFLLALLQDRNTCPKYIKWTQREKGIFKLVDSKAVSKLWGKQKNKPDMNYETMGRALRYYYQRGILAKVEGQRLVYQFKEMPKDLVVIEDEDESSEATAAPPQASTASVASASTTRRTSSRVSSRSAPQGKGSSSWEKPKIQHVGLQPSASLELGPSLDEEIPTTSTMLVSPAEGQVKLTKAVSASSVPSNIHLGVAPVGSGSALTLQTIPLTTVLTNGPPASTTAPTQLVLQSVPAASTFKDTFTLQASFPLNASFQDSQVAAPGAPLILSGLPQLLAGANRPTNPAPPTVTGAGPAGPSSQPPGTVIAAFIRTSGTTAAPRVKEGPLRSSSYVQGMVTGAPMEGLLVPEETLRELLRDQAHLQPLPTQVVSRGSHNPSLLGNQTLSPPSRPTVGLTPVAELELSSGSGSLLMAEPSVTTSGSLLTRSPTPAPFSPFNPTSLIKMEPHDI
HSF1, sequence (Q00613 whole entry): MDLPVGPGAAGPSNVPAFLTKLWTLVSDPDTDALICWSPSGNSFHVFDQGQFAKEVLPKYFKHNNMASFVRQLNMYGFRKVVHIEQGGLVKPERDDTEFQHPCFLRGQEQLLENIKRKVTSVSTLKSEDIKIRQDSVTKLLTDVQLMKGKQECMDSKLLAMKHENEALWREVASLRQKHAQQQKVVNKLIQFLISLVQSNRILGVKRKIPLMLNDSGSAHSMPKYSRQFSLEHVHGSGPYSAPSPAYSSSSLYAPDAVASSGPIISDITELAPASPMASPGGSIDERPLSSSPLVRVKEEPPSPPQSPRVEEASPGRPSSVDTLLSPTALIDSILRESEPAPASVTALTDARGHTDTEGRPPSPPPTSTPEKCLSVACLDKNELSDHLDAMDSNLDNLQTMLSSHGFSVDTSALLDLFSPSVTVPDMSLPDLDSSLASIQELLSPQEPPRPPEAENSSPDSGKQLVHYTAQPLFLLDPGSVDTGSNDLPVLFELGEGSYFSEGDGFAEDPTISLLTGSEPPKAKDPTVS

As for TGGCTT, the binding signal with FEV was 1.34 fold enrichment (6-mer frequency, TF over GST control); with ETV5, 1.19 fold enrichment (6-mer frequency, TF over GST control); with HSF1, 1.38 fold enrichment (6-mer frequency, TF over GST control); with SPIC, 1.34 fold enrichment (6-mer frequency, TF over GST control); with ELF4 it was 1.28 fold enrichment (6-mer frequency, TF over GST control); in the assay with ELK4 it was 1.23 fold enrichment (6-mer frequency, TF over GST control). The binding signal with ETV2 is 1.3 fold enrichment (6-mer frequency, TF over GST control); with ELF3, 1.32 fold enrichment (6-mer frequency, TF over GST control); with CRX, 1.75 fold enrichment (6-mer frequency, TF over GST control); with ETV1, 1.1 fold enrichment (6-mer frequency, TF over GST control); with ERF it was 1.27 fold enrichment (6-mer frequency, TF over GST control); with ETV3L, 1.17 fold enrichment (6-mer frequency, TF over GST control). Moreover, the binding signal with ETS2 is 1.26 fold enrichment (6-mer frequency, TF over GST control); with SPDEF it was 1.11 fold enrichment (6-mer frequency, TF over GST control); in the assay with ETV7, 1.31 fold enrichment (6-mer frequency, TF over GST control); in the assay with ELF5, 1.18 fold enrichment (6-mer frequency, TF over GST control); in the assay with ETV3, 1.18 fold enrichment (6-mer frequency, TF over GST control); with ETV6, 1.29 fold enrichment (6-mer frequency, TF over GST control).

(Values after publication PMC7862700, “An all-to-all approach to the identification of sequence-specific readers for epigenetic DNA modifications on cytosine”.)
